Holding throughout (experiment): NCI-60 one-dose screen, 48 h (100 = growth as untreated, 0 = no growth, -100 = all killed)
What all share (conditions): 10 µM unless noted

Test [1] relates to HCT-15 colon.
In test [2] the test system is HT29 colon.
For test [3], the system named is SNB-75 CNS.
Test [4] relates to SNB-19 CNS.
The subject of test [5] is U251 CNS.
The test system of test [6] is PC-3 prostate.
The subject of test [7] is SK-MEL-5 melanoma.
The subject of test [8] is UACC-62 melanoma.
In test [9] the test system is LOX IMVI melanoma.
Test [10] deals with SK-MEL-28 melanoma.

Structures are written as SMILES. About 83,000 compounds went through this panel and 20% of them were active in at least one assay; those are over-represented in the sample as a whole.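 Testing used 96-well plates and a 48-hour single-concentration exposure. Example: -40 means 40% of the starting cells died.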 Unmarked numbers belong to inactive results. The source made the active and inactive calls. The calls were made as follows: active = growth percent below 10; inactive = the rest.

On to `CC(=O)c1ccc(N2C(=O)c3ccc(Oc4ccccc4)cc3C2=O)cc1`, for which the growth was 111% in [1]; 104% in [2]; 108% in test [3]; 105% in [4]; 108% in test [5]; 91.2% in [6]. Moreover, the growth in test [7] is 103%; in test [8], 98.9%; in [9], 103%; in test [10], 111%.

Turning to `CC(C)[C@@H]1C=C2CC[C@H]3[C@](C)(CN)CCC[C@]3(C)[C@H]2CC1`, the growth in test [1] was 44.5%; in test [2], -34.1% (active); in test [3], 64.8%; in [4] it was 104%; in test [5], 14%; in [6], 69.6%. The growth in test [7] was 69.3%; in [8] it was 86.3%; in test [9], 43.6%; in test [10], -82.1% (active).

`COC(=O)CSc1ccc(Cl)cc1`: the growth was 106% in test [1]; 103% in test [2]; 94.9% in test [3]; 103% in [4]; 103% in [5]; 107% in test [6]. The growth in test [7] was 114%; in test [8], 114%; in [9], 102%; in [10] it was 108%.

Regarding `CCCCCCCC/C=C\CCCCCCCC(=O)OCCCCCC`, the growth in [1] was 101%; in test [2], 109%; in [3], 117%; in test [4], 112%; in test [5], 97.1%; in [6], 91.5%. Also, the growth is 108% in test [7], 110% in test [8], 98.8% in [9] and 122% in test [10].

With `CC(=O)Cc1ccccn1`, the growth was 98.6% in test [1]; 95.9% in [2]; 104% in [3]; 114% in test [4]; 93.5% in [5]; 94.8% in test [6]. Besides, the growth in test [7] was 105%; in test [8] it was 108%; in test [9], 103%; in test [10], 106%.

On to `c1ccc(-c2nnn(-c3ccccc3)n2)cc1`, for which the growth in test [1] was 114%; in [2], 104%; in [3] it was 90.4%; in test [4], 101%; in [5], 99.1%; in test [6], 103%. For the same compound, the growth in [7] was 104%; in test [8] it was 94.1%; in [9], 116%; in test [10], 110%.

Consider `CCN(CCC#N)c1ccccc1`, for which the growth in test [1] is 108%; in test [2] it was 109%; in test [3], 98.6%; in test [4], 106%; in [5] it was 103%; in test [6] it was 90.8%. The growth in test [7] is 111%; in test [8], 98.2%; in test [9], 102%; in test [10], 113%.

Take `O=S(=O)(Nc1ccc2ccccc2c1)N1CCCCC1`: the growth was 40.6% in test [1]; 40.9% in test [2]; 52% in [3]; 90.2% in [4]; 57.2% in [5]; 61% in [6]. Further, the growth was 59.8% in test [7], 56% in [8], 51.8% in [9] and 73.6% in test [10].

Consider `COc1ccc(/C=C/C(=O)CCC(=O)O)cc1OC`, for which the growth was 115% in [1]; 101% in [2]; 90.5% in test [3]; 111% in [4]; 107% in test [5]; 111% in [6]. Moreover, the growth in test [7] was 109%; in test [8], 110%; in test [9], 99.7%; in test [10], 112%.

Take `CC(C)[C@@]12C[C@@H](OC(=O)[C@H]3CO3)[C@@](C)(O1)[C@@H]1CC[C@@H](C)[C@H]1[C@@H]2OC(=O)/C=C/c1ccccc1`: the growth was 55.5% in test [1]; 84.3% in [2]; 71.4% in test [3]; 86.6% in test [4]; 67.8% in [5]; 60.7% in test [6]. Besides, the growth is 93.4% in test [7], 70.1% in test [8], 70.9% in test [9] and 106% in [10].

`C=C(c1ccc(C(=O)NCCCn2ccnc2)cc1)c1cc2c(cc1C)C(C)(C)CCC2(C)C`: the growth in test [1] is 21.1%; in test [2], 16.1%; in test [3], 41.4%; in test [4] it was 48.4%; in test [5], 12.1%; in [6], -6.2% (active). Further, the growth in test [7] was 0.58% (active); in [8], 66.7%; in test [9], -25.7% (active); in [10] it was 6.96% (active).

As for `N/C(=C\C(=O)n1nc(-c2ccccc2)cc1N)c1ccccc1`, the growth was 33.5% in test [1]; 23.8% in test [2]; 29.9% in test [3]; 66.6% in [4]; 36.7% in test [5]; 22.6% in test [6]. Moreover, the growth in [7] is 32.2%; in [8], 36.9%; in [9], 51.4%; in test [10], 42.2%.

Consider `CCCCOC(=O)c1cc(O)c(O)c(O)c1`, for which the growth in [1] is 49.1%; in test [2] it was 85.3%; in [3] it was 55.6%; in test [4], 88.9%; in [5] it was 65.2%; in test [6], 80.4%. Further, the growth in test [7] is 93.5%; in [8] it was 62%; in [9], 74.4%; in test [10], 90.6%.

For `C=C1C(=O)O[C@H]2[C@H]1CC/C(COC(=O)NCc1cn(C)c3ccccc13)=C\CC[C@@]1(C)O[C@@H]21`, the growth was -45.8% (active) in test [1]; -62% (active) in test [2]; 50% in test [3]; 54.2% in [4]; 0.165% (active) in [5]; 8.71% (active) in test [6]. The growth in [7] is 10.6%; in test [8] it was -41% (active); in [9] it was -65% (active); in test [10], -14.6% (active).

On to `O=c1c2cc(Cl)ccc2oc2ccc(OCCCCCN3CCCCC3)cc12`, for which the growth was -14.7% (active) in test [1]; -27.9% (active) in [2]; 102% in [3]; 77.5% in [4]; 46% in test [5]; 69.1% in test [6]. Further, the growth in test [7] is -26.2% (active); in [8], -52.7% (active); in [9], -6.06% (active); in test [10], 12%.

Turning to `COc1ccc(C(=O)O)cc1.[Ag]`, the growth is 102% in [1]; 103% in [2]; 110% in [3]; 106% in [4]; 103% in test [5]; 77.1% in test [6]. Moreover, the growth is 46.5% in [7], 108% in test [8], 88.7% in test [9] and 110% in test [10].

As to `Cc1cccc(N=NC(=S)NNc2cccc(C)c2)c1`, the growth in test [1] was 108%; in test [2], 97.9%; in test [3], 88.7%; in [4] it was 106%; in test [5], 114%; in [6], 102%. In addition, the growth in [7] was 108%; in test [8] it was 101%; in [9] it was 105%; in test [10], 125%.

As for `O=C(Nc1ccc(Br)cc1)c1ccc(Cl)c(Cl)c1`, the growth in test [1] was 32.3%; in test [2], 40.1%; in test [3], 38.6%; in test [4], 35%; in test [5] it was 32.4%; in test [6] it was -22% (active). Further, the growth is 49.4% in [7], 43.6% in test [8], 33.3% in [9] and 73% in [10].

`CC[C@H](C)[C@H](N)C(=O)O`: the growth in test [1] was 107%; in test [2] it was 109%; in test [3], 99.1%; in test [4], 105%; in test [5] it was 107%; in [6], 99.1%. Further, the growth in test [7] was 101%; in test [8], 102%; in test [9], 98.7%; in test [10], 109%.

On to `CCCCCCCC/C=C/CCCCCCCC1=NC(C)(C)CN1c1ccccc1`, for which the growth in test [1] is 80.5%; in test [2] it was 66.8%; in [3], 90%; in test [4], 87.8%; in test [5] it was 84.5%; in test [6], 64%. In addition, the growth in test [7] is 92.4%; in test [8], 75.2%; in test [9], 85.3%; in test [10], 103%.

For the compound `COc1cc2ncnc(Nc3ccc(S(=O)(=O)Nc4cc(C)on4)cc3)c2cc1OCCCN1CCN(c2ccc([N+](=O)[O-])cc2)CC1`, the growth is 105% in [1]; 107% in [2]; 91.9% in [3]; 100% in test [4]; 97.1% in test [5]; 104% in [6]. Moreover, the growth in test [7] is 111%; in test [8], 94.4%; in [9], 96.1%; in test [10] it was 112%.

`CC(C)OC1OC(OC(C)C)C(OC(C)C)OC1OC(C)C` (centres undefined): the growth was 98.1% in test [1]; 95.8% in test [2]; 99% in test [3]; 90.9% in test [4]; 90.3% in test [5]; 91.8% in test [6]. The growth in test [7] is 110%; in test [8] it was 85.9%; in [9], 102%; in test [10], 106%.

With `COC(=O)C(Br)(C(=O)OC)C(Br)C(Br)C(Br)c1ccccc1` (centres undefined), the growth in test [1] is -37.8% (active); in [2], 32.3%; in test [3] it was 92.4%; in test [4] it was 98.6%; in test [5], 81.5%; in test [6] it was 93.3%. The growth in test [7] is 98.4%; in test [8] it was 60.2%; in [9], 9.1% (active); in test [10], 108%.

For `O=C(CCl)Nc1ccc2c(c1)C(=O)c1ccccc1C2=O`, the growth was -38.8% (active) in [1]; -63.6% (active) in [2]; 41.7% in [3]; 36.9% in test [4]; -56.3% (active) in test [5]; -12.6% (active) in [6]. Also, the growth was -82.8% (active) in [7], -54.9% (active) in test [8], -81% (active) in [9] and 35.4% in test [10].

For the compound `COc1ccc(-n2c(COc3ccc(F)cc3)n[nH]c2=S)cc1`, the growth in [1] is 114%; in test [2], 103%; in [3], 97.7%; in [4], 106%; in test [5], 97.4%; in [6], 154%. Moreover, the growth in test [7] was 105%; in test [8] it was 98.6%; in [9] it was 104%; in test [10], 127%.

On to `COc1cccc(/C=N\Nc2ccc([N+](=O)[O-])cn2)c1O`, for which the growth was 29.7% in test [1]; 99.1% in [2]; 83.1% in test [3]; 50.9% in [4]; 21.7% in [5]; 97.5% in [6]. The growth in [7] is 49.8%; in [8], 54.7%; in [9] it was 36.9%; in test [10], 83.5%.

`COc1ccc2[nH]cc(C3(c4c[nH]c5ccc(OC)cc45)C(=O)Nc4ccc(Cl)cc43)c2c1`: the growth is 69.1% in [1]; 44.9% in test [2]; 39.7% in test [3]; 72.2% in test [5]; 15% in [6]; 89.2% in [7]. Besides, the growth in [8] was 73%; in test [9], 45%; in [10], 95.3%.
